The source of these data is PubChem BioAssay AID651813 (National Center for Advancing Translational Sciences (NCATS), 2012).

Screen size: about 2,100 compounds; about 1,100 (52%) were called active. Another 27% or so got no clear call; they are omitted. Calls follow the shape of the dose curve; as a rule, active = well fitted inhibition curve with a large enough effect; inconclusive = small, poorly fitted or top-dose-only effect; inactive = no such curve, though single readings can be large or run the other way. So high a share suggests a set chosen from earlier hits. The list shows a part of the results.
Potency is read from the fitted curve at half-maximal effect.

DNA dC->dU-editing enzyme APOBEC-3G (Homo sapiens), sequence (Q9HC16 whole entry, looked up): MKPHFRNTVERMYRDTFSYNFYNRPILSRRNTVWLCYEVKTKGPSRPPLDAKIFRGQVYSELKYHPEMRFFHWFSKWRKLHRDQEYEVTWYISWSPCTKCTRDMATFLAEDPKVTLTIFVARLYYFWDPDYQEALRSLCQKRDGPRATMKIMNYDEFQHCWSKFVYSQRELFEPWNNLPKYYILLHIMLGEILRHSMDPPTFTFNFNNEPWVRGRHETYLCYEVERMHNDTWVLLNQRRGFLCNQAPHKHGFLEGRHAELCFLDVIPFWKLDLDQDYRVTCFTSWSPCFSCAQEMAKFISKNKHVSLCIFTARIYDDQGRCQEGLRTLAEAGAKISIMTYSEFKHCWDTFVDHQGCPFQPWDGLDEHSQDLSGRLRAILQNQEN

For this assay, the target named is DNA dC->dU-editing enzyme APOBEC-3G (Homo sapiens) (UniProt Q9HC16). Put plainly: qHTS for inhibitors of Vif-A3G interactions: Cherry picks counterscreen.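 Also: hits raise yellow fluorescence by blocking Vif-driven A3G-eYFP degradation; nearly all actives have a fitted effect of over 70% in size.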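 As to max response: max response given as percent of control signal.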 The conditions noted are these: HeLa A3G-eYFP + Vif (tagged APOBEC3G with the HIV-1 protein that degrades it), eYFP fluorescence, 24 h. A digest of the protocol:
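HeLa cells stably expressing A3G-eYFP and Vif were treated for 24 h at 37 deg C with compounds at several concentrations; yellow fluorescence (Ex 488 nm, Em 500-530 nm) read by Acumen Explorer, MG132 as positive control.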
Turning to `C(=Cc1c[nH]c2ccccc12)c1nccc2ccccc12`, the Potency was 20.6 µM (active).
`CCN1/C(=C/c2cccc[n+]2C)Sc2ccc(OC)cc21`: the Potency is 20.6 µM (active).
Still for that read-out and setting: to `CS(=O)(=O)Nc1ccc(C2=NN(S(C)(=O)=O)C(c3ccc4c(c3)OCO4)C2)cc1` (configuration not stated) belongs 14 µM (active); to `COc1cc(C2Nc3ccc4ncccc4c3C3=C2C(=O)CCC3)cc(OC)c1O` (configuration not stated), 11.2 µM (active); to `CCOC(=O)c1[nH]c(C)c(C(=O)Nc2ccc(C)cc2C)c1C`, 3.96 µM (active).
Still for that read-out and setting: as for `CCOC(=O)c1c(C)nc2sc(C(=O)Nc3ccc(OC)cc3)c(N)c2c1-c1ccc(OC)cc1`, the figure is 1.98 µM (active).
The same measure, in the same setting: to `CCN(CC)C(=O)Cn1c(C)c(/C=C/c2cc[n+](C)cc2)c2ccccc21` belongs 15.8 µM (active).
Regarding `CCCCN1C(=O)/C(=C/C=C2\Oc3ccccc3N2CC)SC1=S`, the max response is 51.7% (inactive).
In the case of `Cc1cc(-c2ccccc2)nc(N/N=C/c2ccccc2F)n1`, the max response is -29.5% (inactive).
As for `CCOc1cc(/C=C2\CN(C)C/C(=C\c3ccc(O)c(OCC)c3)C2=O)ccc1O`, the Potency is 5.59 µM (active).
For the compound `COc1ccc(-c2cc(-c3nnc(COC(=O)c4ccncc4)o3)c3ccccc3n2)cc1OC`, the max response is -0.16% (inactive).
On to `O=C(/C=C/c1ccncc1)c1cc(Cl)ccc1O`, for which the max response was -22.8% (inactive).
Consider `O=C(Nc1nc(NC(=O)c2ccco2)n(-c2ccccc2)n1)c1ccccc1`, for which the max response is -0.0667% (inactive).
For the compound `N#CC1=C(N)Oc2cc(N)ccc2C1c1cccc(Br)c1` (configuration not stated), the Potency is 0.627 µM (active).
The same measure, in the same setting: as for `COc1cc2c(c(OC)c1OC)-c1ccc(N(C)CC(OC)OC)c(=O)cc1[C@@H](NC(C)=O)CC2`, the figure is 0.559 µM (active).
On the same count and under the same terms, to `CCc1cc(/C=C/c2ccnc3ccccc23)ccc1N(C)C` belongs 20.6 µM (active).
Same read-out and setting: as for `COc1ccc(N=Cc2oc3ccc4ccccc4c3c2O)cc1`, the figure is 18.4 µM (active).
Regarding `CCCCCCN1C[C@H](O)[C@@H](n2cc(COC(=O)c3ccccc3)nn2)C[C@@H]1c1ccc(C)cc1`, the max response was 4.43% (inactive).
Take `COc1cc(C(=O)N2CC(=O)Nc3ccccc32)cc(OC)c1OC`: the Potency was 17.7 µM (active).
On the same count and under the same terms, as for `CCOc1cc(C#N)c(NC(=O)c2cccnc2)cc1OCC`, the figure is 7.04 µM (active).
Turning to `COc1ccccc1N=C1NC(=O)/C(=C/c2ccc(N(C)C)cc2)S1`, the max response was 38.1% (inactive).
Regarding `COc1ccc2oc(-c3ccccc3[N+](=O)[O-])cc(=O)c2c1`, the Potency was 5.59 µM (active).
For `Cc1ccc(-c2nc(SCCOc3ccccc3C)n3[nH]c(=O)cc3n2)cc1`, the max response was 23% (inactive).
As for `Cc1ccc2nc(/C(C#N)=C/c3ccc(-c4cccc(Cl)c4)o3)[nH]c2c1`, the Potency is 8.2 µM (active).
In the case of `CCCCN(CCCC)c1ccc(/C=C/c2ccnc3ccccc23)cc1`, the Potency was 16.4 µM (active).
In the case of `COc1ccc(C)cc1Nc1c2c(nc3ccccc13)CCC2`, the Potency was 0.886 µM (active).
As for `O=C(NC(=S)N1CCN(c2ccccn2)CC1)c1ccccc1`, the max response was -0.54% (inactive).
Take `COc1cc2c3nnc(-c4ccc(F)cc4)c-3cn(Cc3ccccc3F)c2cc1OC`: the Potency was 20.6 µM (active).
For `COc1ccc(-c2nc3c4ccccc4ccn3c2Cc2ccsc2)cc1OC`, the max response is -1.53% (inactive).
`Nc1c(C(=O)N/N=C/c2ccccc2Cl)oc2nc(-c3ccccc3)cc(-c3ccco3)c12`: the Potency was 2.91 µM (active).
As to `CN1C2CCC1/C(=C/c1cccn1C)C(=O)/C2=C\c1cccn1C`, the Potency was 8.2 µM (active).
`C/C(CC(=O)NCc1ccc(Cl)cc1)=N\NC(=O)COc1ccc(C)cc1Br`: the Potency is 14 µM (active).
Consider `COC(=O)c1cc(Nc2nc3ccccc3nc2NS(=O)(=O)c2ccc(C)cc2)ccc1Cl`, for which the max response is -22.7% (inactive).
On the same count and under the same terms, to `CC1CCN(C(=O)C(C)Sc2nc(-c3ccccc3)cc(C(F)(F)F)n2)CC1` (configuration not stated) belongs 2.38% (inactive); to `Cc1csc(NC(=O)CCC(=O)N(CC(=O)NC2CCCC2)Cc2ccccc2)n1`, -14.8% (inactive).
For `COc1ccc(OC)c(Nc2ncnc3c2cnn3-c2cccc(Cl)c2)c1`, the Potency was 7.31 µM (active).
Take `O=C1CC(c2ccccc2F)c2cc3c(cc2N1)CCC3` (configuration not stated): the Potency is 2.8 µM (active).
In the case of `CCOc1ccc(C2CC(c3c(O)c4ccccc4oc3=O)=NN2c2ccccc2)cc1OC` (configuration not stated), the Potency was 5.17 µM (active).
For `O=C(COc1ccccc1)NC(=S)Nc1cccc2c(O)cccc12`, the max response was -0.841% (inactive).
With `COc1cccc(Cn2c(-c3nonc3NC(C)=O)nc3ccccc32)c1`, the Potency was 11.6 µM (active).
Same read-out and setting: to `COc1cc(/C=C2/CCC/C(=C\c3cc(O)c(OC)c(Cl)c3)C2=O)cc(Cl)c1O` belongs 14.6 µM (active); to `CCOC(=O)N1CCN(C(=O)c2[nH]c(C(F)(F)F)nc2-c2ccccc2)CC1`, 15.8 µM (active); to `CC(C)(C)NC(=S)N/N=C\c1ccc(-c2ccc([N+](=O)[O-])cc2)o1`, 10.3 µM (active).
Still for that read-out and setting: to `Oc1sc(C=Nc2ccccc2)c2ccccc12` belongs 18.4 µM (active).
The same measure, in the same setting: to `Cc1ccc2[nH]c(C)c(/C=C/c3cc[n+](C)cc3)c2c1` belongs 0.627 µM (active); to `Cc1cccc(C)c1OCC(=O)N/N=C/c1ccc2c(c1)OCO2`, 6.27 µM (active).
In the case of `COc1ccc(NC(=O)c2cccc3ccccc23)cc1`, the Potency was 15.8 µM (active).
On to `Cc1cc(-n2c(SCC(=O)Nc3ccc(Br)cc3)nc3n[nH]c(C)c3c2=N)ccc1Cl`, for which the max response is -13.3% (inactive).
Still for that read-out and setting: to `Oc1ccc(C=NNC(=S)Nc2ccc(F)cc2)c(O)c1` belongs -25.9% (inactive).
With `COc1ccc(S(=O)(=O)Nc2cccc(-c3ccc4nncn4n3)c2)cc1`, the Potency is 4.98 µM (active).
As to `Cc1ccc(NC(=S)N/N=C2\CCCCC2C)cc1` (configuration not stated), the max response was -4.1% (inactive).
As to `O=C(CN1c2cccc3cccc(c23)S1(=O)=O)Nc1ccc(S(=O)(=O)N2CCOCC2)cc1`, the max response is -29.7% (inactive).
On to `O=C(C(=O)N1CCN(c2ccccc2Cl)CC1)c1c[nH]c2ccccc12`, for which the max response is -13.1% (inactive).
In the case of `COC(=O)c1sc2cc([N+](=O)[O-])cc(SCC(C)C)c2c1N`, the Potency is 8.2 µM (active).
Turning to `O=C1/C(=C\c2ccc(O)cc2)SC(=S)N1Cc1ccccc1`, the max response was 39.2% (inactive).
Still for that read-out and setting: to `CCc1ccc2nc(N(CCCN(C)C)C(=O)c3ccc(S(=O)(=O)N(C)C4CCCCC4)cc3)sc2c1` belongs 5.65% (inactive); to `CCC(=C/c1sc2ccc3ccccc3c2[n+]1C)/C=C1\Sc2ccc3ccccc3c2N1C`, -21.8% (inactive).
As for `COC(=O)c1cc(C(=O)N2CCN(c3ccccc3OC)CC2)cc([N+](=O)[O-])c1`, the Potency was 1.12 µM (active).
Same read-out and setting: as for `C=CCOc1ccc2nc(NC(=O)OC)[nH]c2c1`, the figure is 2.23 µM (active); as for `CCOc1ccc(S(=O)(=O)NCc2ccccn2)cc1NC(=O)c1ccccc1`, 3.96 µM (active); as for `Cc1cc(C(F)(F)F)c(C#N)c(SCC(=O)Nc2nc3ccccc3s2)n1`, 18.4 µM (active).
Turning to `O=C(COC(=O)c1ccc(NS(=O)(=O)c2cccs2)cc1)NCc1ccco1`, the Potency is 15.8 µM (active).
Same read-out and setting: to `CN(C)CCOc1ccc2c(c1)C(=O)C(=Cc1ncc([N+](=O)[O-])n1C)C2` belongs 8.86 µM (active).
For `CCN(C)c1ccc(/C=N\n2nnnc2N)cc1`, the Potency was 5.59 µM (active).
On the same count and under the same terms, as for `CO/N=C\CC(=O)Nc1ccc(Cl)c(Cl)c1`, the figure is 9.94 µM (active); as for `CCOc1ccc(NC(=O)Cn2c(=O)n(Cc3ccc(C(=O)NCc4ccc(C)cc4)cc3)c(=O)c3ccccc32)cc1`, 13 µM (active); as for `COc1ccccc1N1CCN(C(=O)c2cc(=O)c3cc(C)cc(C)c3o2)CC1`, 0.158 µM (active).
For the compound `O=[N+]([O-])c1ccc(N/N=C/c2sc(N3CCOCC3)nc2-c2ccccc2)c(S(=O)(=O)Nc2ccccc2Cl)c1`, the Potency is 2.91 µM (active).
Turning to `CN(C)CCCN(C(=O)/C=C/c1cccs1)c1nc2ccc(F)cc2s1`, the max response was -22.2% (inactive).
Same read-out and setting: as for `O=C(COc1ccccc1-c1ccccc1)NN=C1CCCC1`, the figure is -18.6% (inactive).
With `Cc1ccc(S(=O)(=O)Nc2cc(-c3nn(C)c(=O)c4ccccc34)ccc2N2CCOCC2)cc1`, the Potency is 15.8 µM (active).
On the same count and under the same terms, to `CC(CC(=O)Nc1ccc2c(c1)c(=O)n(C)n2-c1ccccc1F)c1ccccc1` (configuration not stated) belongs 15.8 µM (active).
Consider `CCOC(=O)Nc1ccc2c3c(cccc13)-c1ccccc1-2`, for which the Potency is 2.31 µM (active).
On to `COc1ccc(S(=O)(=O)Nc2cccc(-c3ccc4nncn4n3)c2)cc1F`, for which the Potency is 4.44 µM (active).
Take `Cc1ccc(NC(=O)CO/N=C/c2ccc(N(C)C)cc2)cc1`: the Potency was 23.1 µM (active).
With `OCC[n+]1ccc(/C=C/c2c[nH]c3ccccc23)cc1`, the Potency is 18.4 µM (active).
Same read-out and setting: to `CCc1ccc(/C=N/NC(=O)c2cc(-c3ccncc3)nc3ccccc23)s1` belongs 3.53 µM (active); to `COc1ccccc1N1CCN(C(=O)c2ccc3ncsc3c2)CC1`, 17.7 µM (active); to `CCC1CCCCN1CCCNC(=O)c1ccc2c(c1)N(Cc1ccccc1F)C(=O)c1ccccc1S2(=O)=O` (configuration not stated), 4.61 µM (active).
The same measure, in the same setting: to `COc1ccc(S(=O)(=O)NCc2ccccn2)cc1NC(=O)c1ccc(C)cc1` belongs 11.2 µM (active); to `CN(C)c1ccc(C2C=C(c3ccccc3)Nc3nnnn32)cc1` (configuration not stated), 23.1 µM (active); to `CN(C)c1ccc(/C=C2\Oc3ccc(C#Cc4cccc(N)c4)cc3C2=O)cc1`, 17.7 µM (active).
Turning to `COc1ccc(C2CC(c3ccncc3)=NN2c2ccc(S(N)(=O)=O)cc2)cc1` (configuration not stated), the Potency was 5.17 µM (active).
The same measure, in the same setting: as for `N#Cc1cccn1-c1nccc(-c2cccs2)n1`, the figure is 8.86 µM (active).
For `O=C1/C(=C/c2ccc(O)cc2)SC(=S)N1CC1CCCO1` (configuration not stated), the max response is -5.85% (inactive).
The same measure, in the same setting: as for `CCN(CC)c1nc(C)c(C(=S)Nc2cc([N+](=O)[O-])ccc2Cl)s1`, the figure is -7.53% (inactive).
Turning to `N#C/C(=C\c1ccc(N2CCOCC2)o1)C(=O)NC1CCCCC1`, the Potency is 17.7 µM (active).
With `COc1cc(/C=C2\C(=N)N3N=CSC3=NC2=O)cc(Br)c1OC(=O)c1ccco1`, the max response is 43.8% (inactive).
For `COc1ccc2nc(N3C(=O)/C(=C/c4ccccc4)NC3=S)sc2c1`, the Potency is 11.6 µM (active).
The same measure, in the same setting: as for `COc1ccc(C(=S)N2CCN(c3cccc(Cl)c3)CC2)c(OC)c1`, the figure is 3.53 µM (active); as for `Cn1cccc1/C=C1\SC(=Nc2cccc(O)c2)NC1=O`, 11.2 µM (active); as for `NC(=O)c1c(NC(=O)c2ccccc2)sc2c1CCN(Cc1ccccc1)C2`, 15.8 µM (active).
